Assay results as given in PubChem BioAssay (NCI).
The panel holds about 83,000 compounds, 20% with a hit somewhere; the sample as a whole holds those more often.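 Step 1: grow cells in 96-well plates. Step 2: add test compound at a single concentration. Step 3: incubate 48 h. Step 4: record percent growth.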 Values without a mark were called inactive. Calls of active or inactive are those of the source. The calls were made as follows: active = growth percent below 10; inactive = the rest.

System: RXF 393 renal
Assay: NCI-60 one-dose screen, 48 h (100 = growth as untreated, 0 = no growth, -100 = all killed)
Details: 10 µM unless noted

| Structure (SMILES) | growth |
| --- | --- |
| Cc1nn(-c2ccccc2)c(Cl)c1/C=C/C(=O)c1ccc(F)cc1 | 80.8% |
| COc1cc2oc(-c3cccc(C(=O)Nc4ccc(Br)cc4)c3)cc(=O)c2c(OC)c1OC | -2.47% (active) |
| CC1=C(C(=O)/C=C/c2c[nH]c3ccccc23)C(c2ccccc2)NC(=S)N1 (stereo not given) | 105% |
| CCCCCN1C=C/C(=C\C(=O)N(C)c2ccc(Oc3ccccc3)cc2)c2ccccc21 | 85.8% |
| Cn1cc(-c2nc(-c3c[nH]c4c(Cl)nccc34)cs2)c2cc(Br)ccc21 | 95.9% |
| COc1ccc(/C=C2\Oc3cc(OCCCN4CCCCC4)ccc3C2=O)cc1OC | 74.4% |
| Cc1cc2nc3c4cc(C=O)ccc4n(CCN(C)C)c3nc2cc1C | 19.4% |
| S=c1cc(S)c2cc(Br)ccc2[nH]1 | 111% |
| O=C(/C(=C\c1ccc([N+](=O)[O-])cc1)S(=O)Cc1ccc(Cl)cc1)c1ccc(Cl)cc1 (stereo not given) | 52.4% |
| COc1cc(CC(=O)c2ccc(O)c(OC)c2)ccc1O | 102% |
| O=C(NCCc1ccccc1)Nc1ccc2cc3ccc(NC(=O)NCCc4ccccc4)cc3nc2c1 | -21.5% (active) |
| C=C(C)[C@@H]1CC[C@]2(C(=O)N3CCN(C)CC3)CC[C@]3(C)[C@H](CC[C@@H]4[C@@]5(C)C/C(=C/c6cccnc6)C(=O)C(C)(C)[C@@H]5CC[C@]43C)[C@@H]12 | 52.2% |
| COc1cc2nc(-c3ccc(Cl)cc3)cc(OCCCN3CCC(O)CC3)c2cc1OC | 46.3% |
| O=S(=O)(NCCNc1nccc(-c2c(-c3cccc(O)c3)nc3occn23)n1)c1ccccc1 | 90.3% |
| NC(=NCCCOc1ccc(F)cc1)Nc1ccc(Cl)cc1 | 73.6% |
| C#Cc1cccc(NC(=O)c2cccc(NC(=O)CCl)c2)c1 | -20.9% [8.25 µM] (active) |
| CCN1Cc2nc3sc(C)c(C)c3c(=O)n2C=C1C | 45.8% |
| O=C1Nc2cc(-c3cccc([N+](=O)[O-])c3)ccc2/C1=C/c1ccc[nH]1 | 82.1% |

| Structure (SMILES) | growth |
| --- | --- |
| C[C@H]1[C@H](C)CC[C@]2(C(=O)NCC#CCN3CCN(C)CC3)CC[C@]3(C)C(=CC[C@@H]4[C@@]5(C)Cc6c([nH]c7ccccc67)C(C)(C)[C@@H]5CC[C@]43C)[C@H]12 | 84.9% |
| COc1cc(/C=C/c2cc(O)c(C(C)=O)c(O)c2)cc2c1O[C@]1(C)CC[C@@H](O)C(C)(C)[C@H]1C2 | -19.4% (active) |
| N#CC1=C(N)Oc2c(cnn2-c2ccc([N+](=O)[O-])cc2[N+](=O)[O-])C1c1ccccc1 (stereo not given) | 110% |
| COc1ccc(C(=O)c2cc(C)c(OC)c(C)c2)c(OC)c1N(C(=O)CCl)C(=O)CCl | 23.7% |
| CCC(=O)Oc1ccc(/C(=C(\C)c2ccccc2)c2ccc(OCCN3CCCCC3)cc2)cc1 | 73.9% |
| Cc1ccc(NC(=O)c2cc(-c3nc4ccccc4s3)c(=O)n(NS(=O)(=O)c3ccc(Cl)cc3)c2N)cc1 | 112% |
| O=C1Nc2ccc(F)cc2/C1=C\c1c(-c2ccccc2)nc2ccccn12 | 50.8% |
| O=C(NO)c1ccc(-n2nc(-c3ccccc3)c3ccccc32)cc1 | 36.5% |
| O=C1Nc2ccccc2/C1=C\c1c(-c2ccc(F)cc2)nc2ccccn12 | 67% |
| Oc1cccc(CCc2ccc(Oc3cc(CCc4cccc(O)c4)cc(O)c3O)cc2)c1 | 81% |
| CCCCCCCC(=O)OCC/C=C/C1OC1C1OC(=O)/C=C\C=C\C(=O)N(C(C)=O)C(=O)/C=C(/C)CCC2OC2C1OC(=O)NC(C)=O (stereo not given) | 78.7% |
| Cc1ccc(NS(=O)(=O)c2ccc(-c3cnc(C4CC4)o3)cc2)cc1C(F)(F)F | 69.4% |
| CNC(=O)c1cncc(Cn2nc(C)c(NC(=O)c3ccc(COc4ccc(C(F)(F)F)cc4C)cc3)c2C)c1 | 83.7% |
| Cc1cc(C)c(S(=O)(=O)Oc2ccccc2[N+](=O)[O-])c(C)c1 | 4.44% (active) |
| C=C1C(=O)O[C@H]2[C@H]1CC/C(CNC(=O)C(C)c1ccc(CC(C)C)cc1)=C\CC[C@@]1(C)O[C@@H]21 (stereo not given in full) | -64.4% (active) |
| NC(=S)N1N=C(c2ccccc2)CC1c1cn(-c2ccccc2)nc1-c1ccc(OCc2ccccc2)cc1 (stereo not given) | 110% |
| CN1CCN(C(=O)[C@]23CCC(C)(C)C[C@H]2C2=CC[C@@H]4[C@@]5(C)C/C(=C/c6cccnc6)C(=O)C(C)(C)[C@@H]5CC[C@@]4(C)[C@]2(C)CC3)CC1 | 64.9% |
